PubChem BioAssay
Activity calls are given as the source filed them.

Legend:
[1] = small molecules captured by biotinylated probe aFSTL3 – biochemical, small-molecule microarray, fluorescence 635/667, stem cell growth factor project, primary screen (AID 1064); conditions: higher = more signal;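 further: measures binding of the biotinylated anti-FSTL3 antibody to printed compounds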
[2] = binders from COS7 lysate, DM2A8 probe, primary screen, torsin A project, cell lysate, small-molecule microarray, fluorescence 635/667 (AID 1065); conditions: higher = more signal, COS7 lysate expressing mutant human TOR1A
[3] = small molecules captured by biotinylated probe aFGF2 – biochemical, small-molecule microarray, fluorescence 635/667, stem cell growth factor project, primary screen (AID 1067); conditions: higher = more signal;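 further: measures binding of biotinylated aFGF2 protein to printed compounds on slides; z-score merges feature fluorescence and signal-to-noise across triplicate slides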
[4] = small molecules captured by biotinylated probe aFGF10 – biochemical, small-molecule microarray, fluorescence 635/667, stem cell growth factor project, primary screen (AID 1071); conditions: higher = more signal;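 further: score merges 667 nm spot intensity and signal to noise from triplicate slides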
[5] = biological target: Neurogenic locus notch homolog protein 2 (Homo sapiens) (UniProt Q04721); experiment: small molecules binding Notch2 protein – biochemical, small-molecule microarray, 635 nm fluorescence, stem cell growth factors, primary screen (AID 1073); conditions: higher = more signal
[6] = biological target: Pro-neuregulin-1, membrane-bound isoform (Homo sapiens) (UniProt Q02297); experiment: small molecules binding neuregulin-1 protein – biochemical, small-molecule microarray, fluorescence 635/667, psychiatric disease protein project, primary screen (AID 1075); conditions: NRG1 binding, 635 nm fluorescence, higher = more signal;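 further: score combines 667 nm spot fluorescence with signal to noise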
[7] = system: Neuregulin-1 EGF-like domain; experiment: small molecules binding NRG1 EGF domain – biochemical, small-molecule microarray, 635 nm fluorescence, primary screen (AID 1081); conditions: higher = more signal;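 further: binding of the protein to compounds printed on small-molecule microarray slides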
[8] = FRG1 expression reporter modulators in myotubes – cell-based, C2C12 myotubes, firefly/Renilla luciferase, luminescence, FRG1 inhibition for FSHD, primary screen (AID 1084); conditions: FRG1 promoter luciferase, higher = more signal, called active from +8 up or from −8 down
[9] = small molecules captured by biotinylated probe aFST – biochemical, small-molecule microarray, fluorescence 635/667, stem cell growth factor project, primary screen (AID 1086); conditions: higher = more signal;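 further: score merges 667 nm fluorescence with signal-to-noise of each printed compound spot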
[10] = binders of probe aHhip on microarray, primary screen, stem cell growth factor project, biochemical, small-molecule microarray, fluorescence 635/667 (AID 1087); conditions: higher = more signal;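 further: score merges spot fluorescence at 667nm with spot signal to noise ratio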

Neurogenic locus notch homolog protein 2 (Homo sapiens), sequence (Q04721 whole entry, looked up, canonical isoform): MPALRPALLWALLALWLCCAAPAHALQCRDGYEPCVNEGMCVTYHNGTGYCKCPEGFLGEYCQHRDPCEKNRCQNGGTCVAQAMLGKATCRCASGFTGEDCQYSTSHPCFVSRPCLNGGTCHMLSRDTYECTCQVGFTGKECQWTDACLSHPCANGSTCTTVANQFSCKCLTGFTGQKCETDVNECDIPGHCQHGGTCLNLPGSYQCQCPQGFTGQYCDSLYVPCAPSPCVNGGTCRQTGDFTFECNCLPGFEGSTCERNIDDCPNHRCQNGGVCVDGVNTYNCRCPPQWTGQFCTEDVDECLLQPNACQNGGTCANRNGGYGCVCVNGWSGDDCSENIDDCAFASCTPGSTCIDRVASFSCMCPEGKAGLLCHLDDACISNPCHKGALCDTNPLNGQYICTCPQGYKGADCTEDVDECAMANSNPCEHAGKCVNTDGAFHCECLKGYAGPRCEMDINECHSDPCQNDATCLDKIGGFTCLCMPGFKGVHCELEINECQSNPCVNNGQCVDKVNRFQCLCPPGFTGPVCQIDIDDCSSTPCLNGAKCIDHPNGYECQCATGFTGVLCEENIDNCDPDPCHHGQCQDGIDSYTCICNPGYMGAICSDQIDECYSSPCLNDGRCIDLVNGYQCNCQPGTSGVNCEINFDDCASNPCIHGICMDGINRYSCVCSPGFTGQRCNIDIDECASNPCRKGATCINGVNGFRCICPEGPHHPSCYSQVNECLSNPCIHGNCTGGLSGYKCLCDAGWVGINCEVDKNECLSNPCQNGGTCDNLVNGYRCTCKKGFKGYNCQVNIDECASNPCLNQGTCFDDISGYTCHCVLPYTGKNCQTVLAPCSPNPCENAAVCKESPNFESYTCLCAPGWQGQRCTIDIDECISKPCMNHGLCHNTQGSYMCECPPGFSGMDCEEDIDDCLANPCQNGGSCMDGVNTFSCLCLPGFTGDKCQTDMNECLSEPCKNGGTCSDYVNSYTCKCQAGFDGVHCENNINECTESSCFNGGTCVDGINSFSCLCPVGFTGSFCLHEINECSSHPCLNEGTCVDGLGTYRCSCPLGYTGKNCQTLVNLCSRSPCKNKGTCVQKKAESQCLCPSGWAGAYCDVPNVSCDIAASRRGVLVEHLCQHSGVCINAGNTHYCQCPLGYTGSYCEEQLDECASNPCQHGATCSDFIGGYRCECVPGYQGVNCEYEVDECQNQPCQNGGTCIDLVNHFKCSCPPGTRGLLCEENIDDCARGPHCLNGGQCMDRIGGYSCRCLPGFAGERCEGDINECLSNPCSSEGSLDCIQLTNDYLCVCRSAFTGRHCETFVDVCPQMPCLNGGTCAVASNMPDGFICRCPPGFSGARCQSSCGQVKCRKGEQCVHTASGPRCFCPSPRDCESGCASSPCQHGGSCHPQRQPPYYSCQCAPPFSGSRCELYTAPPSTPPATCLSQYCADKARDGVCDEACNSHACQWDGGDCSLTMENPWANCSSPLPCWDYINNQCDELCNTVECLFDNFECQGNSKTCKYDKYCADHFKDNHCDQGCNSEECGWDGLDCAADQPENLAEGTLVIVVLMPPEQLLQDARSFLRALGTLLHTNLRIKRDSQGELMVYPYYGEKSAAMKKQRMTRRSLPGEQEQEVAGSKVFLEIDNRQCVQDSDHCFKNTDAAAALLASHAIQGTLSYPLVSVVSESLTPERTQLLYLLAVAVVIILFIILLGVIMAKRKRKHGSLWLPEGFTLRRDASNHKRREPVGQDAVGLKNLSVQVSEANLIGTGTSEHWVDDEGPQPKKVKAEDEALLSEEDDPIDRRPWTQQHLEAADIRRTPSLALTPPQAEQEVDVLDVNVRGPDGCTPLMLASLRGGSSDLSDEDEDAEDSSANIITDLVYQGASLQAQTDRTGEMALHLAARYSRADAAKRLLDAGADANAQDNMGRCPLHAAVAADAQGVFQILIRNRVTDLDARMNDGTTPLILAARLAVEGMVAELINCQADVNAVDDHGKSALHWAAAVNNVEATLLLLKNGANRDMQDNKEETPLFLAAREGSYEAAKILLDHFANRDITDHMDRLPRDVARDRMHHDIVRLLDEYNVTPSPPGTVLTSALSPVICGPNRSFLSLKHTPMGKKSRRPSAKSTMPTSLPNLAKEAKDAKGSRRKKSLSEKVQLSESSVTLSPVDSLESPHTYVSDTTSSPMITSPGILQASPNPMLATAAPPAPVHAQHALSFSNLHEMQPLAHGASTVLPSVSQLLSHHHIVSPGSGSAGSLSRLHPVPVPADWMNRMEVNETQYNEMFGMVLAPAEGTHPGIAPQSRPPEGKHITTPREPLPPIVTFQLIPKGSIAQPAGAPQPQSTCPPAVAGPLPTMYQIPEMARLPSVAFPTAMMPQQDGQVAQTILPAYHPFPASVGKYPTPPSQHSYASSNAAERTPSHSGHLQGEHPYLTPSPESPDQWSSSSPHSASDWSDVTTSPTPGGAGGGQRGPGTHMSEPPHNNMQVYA
Pro-neuregulin-1, membrane-bound isoform (Homo sapiens), sequence (Q02297 whole entry, looked up, the tested form may be a part, canonical isoform): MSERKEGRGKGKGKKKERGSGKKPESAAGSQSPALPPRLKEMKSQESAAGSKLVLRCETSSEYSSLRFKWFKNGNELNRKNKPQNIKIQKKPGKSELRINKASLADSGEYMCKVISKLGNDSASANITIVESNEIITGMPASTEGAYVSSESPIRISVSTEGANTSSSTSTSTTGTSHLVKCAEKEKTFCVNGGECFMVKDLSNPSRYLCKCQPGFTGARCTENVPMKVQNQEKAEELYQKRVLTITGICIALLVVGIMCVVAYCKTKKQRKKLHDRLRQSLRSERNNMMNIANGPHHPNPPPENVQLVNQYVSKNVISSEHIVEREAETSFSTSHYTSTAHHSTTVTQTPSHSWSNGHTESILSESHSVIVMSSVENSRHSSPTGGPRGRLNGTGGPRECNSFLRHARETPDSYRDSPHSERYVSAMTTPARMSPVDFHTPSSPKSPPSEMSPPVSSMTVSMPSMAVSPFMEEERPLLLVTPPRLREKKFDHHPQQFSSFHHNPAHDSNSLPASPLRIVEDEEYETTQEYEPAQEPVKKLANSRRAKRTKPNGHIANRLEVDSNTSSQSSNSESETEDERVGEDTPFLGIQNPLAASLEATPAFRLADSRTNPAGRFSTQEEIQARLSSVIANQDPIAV

Row | SMILES | composite z-score [1] | composite z-score [2] | composite z-score [3] | composite z-score [4] | composite z-score [5] | composite z-score [6] | composite z-score [7] | z-score [8] | composite z-score [9] | composite z-score [10]
1 | CC1CC/C=C\[C@H]2OC34C=CCN(c5ccc6ccccc6c5)C(=O)[C@H]3N(CCCCCO)C(=O)[C@@H]4C2C(=O)O1 (stereo not given in full) | -0.46 | -0.0205 | -0.159 | -1.01 | -1.04 | -0.712 | -0.734 | 0.772 (inactive) | -0.818 | -0.306
2 | CN(C)CCCCCCNC(=O)[C@@H]1C[C@@H]2C(=O)N[C@@H](Cc3ccccc3)C(=O)N2[C@@H]1c1cccc(OCCO)c1 | 0.0797 | 1.42 | -0.0605 | 0.215 | 0.0438 | 1.42 | 1.33 | 3.59 (inactive) | 0.258 | 0.241
3 | O=C(CS)NCCCCCCNC(=O)[C@H]1C[C@H]2C(=O)N3CCC[C@H]3C(=O)N2[C@H]1c1ccc(O)cc1 | 0.112 | -0.0248 | -0.0759 | -0.15 | -0.183 | 0.883 | 1.31 | 1.04 (inactive) | 0.416 | 0.0749
4 | [N-]=[N+]=NCc1ccccc1C[C@]1(C(=O)NCC(O)CO)COC(c2ccc(OCCCO)cc2)=N1 (stereo not given in full) | 1.11 | 2.19 | -0.033 | -0.329 | 0.7 | 1 | 0.691 | -1.03 (inactive) | 1.1 | -0.318
5 | O[C@@H](Cc1ccccc1)[C@@H](/C=C/c1ccccc1)NCc1ccccc1Br | 0.686 | -1.36 | -0.176 | -1.09 | -1.31 | -0.803 | -0.639 | -0.926 (inactive) | -0.579 | -0.475
6 | COCC1=C([C@H](O)CCc2ccccc2)[C@H](CO)[C@@H]2C(=O)N(Cc3ccccc3)C(=O)[C@@H]2C1 | -0.286 | -0.133 | -0.101 | 0.085 | 0.258 | -0.295 | -0.112 | -0.4 (inactive) | -0.0829 | -0.249
7 | C=CCC(OC(C)=O)[C@@H]1[C@@H](N(Cc2ccc(-c3cccc(C(F)(F)F)c3)o2)C(=O)c2ccc(C)cc2)c2cc(OCCCO)ccc2N1C(=O)c1ccc2ccccc2n1 (stereo not given in full) | 0.172 | 0.0875 | -0.036 | 0.515 | 0.126 | 0.147 | 0.118 | -0.352 (inactive) | 0.361 | 0.0373
8 | C=CCOC(=O)[C@H]1[C@@H]2C(=O)O[C@@H](c3ccccc3)[C@@H](c3ccccc3)N2[C@@H](c2ccc(OCCOC(=O)[C@@H]3C[C@@H]4C(=O)NCC(=O)N4[C@@H]3c3ccc(O)cc3)cc2)[C@]12C(=O)Nc1ccc(I)cc12 | -0.321 | 0.335 | 0.0364 | 0.438 | 0.93 | 1.17 | 1.27 | -0.0667 (inactive) | 0.317 | 0.107
9 | COCCOC(=O)N1C(=O)[C@@]2(c3cc(C#Cc4ccc(OC)cc4)ccc31)[C@H](c1ccc(OCCO)cc1)N1[C@H](c3ccccc3)[C@H](c3ccccc3)OC(=O)[C@H]1[C@@H]2C(=O)N1CCc2cc(OC)c(OC)cc2C1 | -0.327 | 0.514 | 0.0051 | 0.214 | 0.871 | 0.424 | 0.981 | -0.948 (inactive) | 0.225 | 0.232
10 | CC(=O)NCCCC[C@@H]1NC(=O)[C@@H]2C[C@H](C(=O)NCc3ccc(F)cc3)[C@H](c3ccc(O)cc3)N2C1=O | 0.114 | 0.798 | 0.0377 | 0.639 | -0.326 | 0.772 | 1.47 | -0.0693 (inactive) | -0.21 | -0.0994
11 | CCOC(=O)C[C@H]1[C@H](OC(=O)c2ccc(C(=O)c3ccccc3)cc2)[C@@H](NC(=O)c2ccc3ccccc3n2)c2cc(OCCCO)ccc2N1C(=O)c1ccc2ccccc2n1 | -0.153 | 0.0772 | -0.16 | 0.56 | 0.876 | 1 | 0.421 | -2.18 (inactive) | 0.845 | -0.201
12 | COCCCNC(=O)[C@@]1(Cc2ccccc2I)c2ccccc2C(=O)N(Cc2ccccc2)[C@H]1c1ccc(CO)cc1 | 0.094 | -0.785 | -0.142 | -0.487 | -1.61 | 0.542 | 1.34 | -4.46 (inactive) | -0.656 | 0.0695
13 | O=C1O[C@H](c2ccccc2)[C@H](c2ccccc2)N2[C@H]1[C@@H](C(=O)NC[C@H](O)c1ccccc1)[C@]1(C(=O)Nc3ccc(C#CC4(O)CCCCCC4)cc31)[C@H]2c1ccccc1OCCO | -0.267 | 0.444 | -0.136 | 0.566 | 0.967 | 0.911 | 1.12 | -0.369 (inactive) | 0.0026 | -0.0645
14 | COc1ccc([Si](C)(C)[C@@H]2[C@@H](CCO)O[C@]3(C(=O)N(Cc4ccc(N5C(=O)c6cccc7cccc5c67)cc4)c4ccccc43)[C@H]2C)cc1 | 0.458 | 0.23 | -0.0566 | -0.383 | -0.35 | 0.995 | 0.695 | -3.01 (inactive) | -0.292 | -0.189
